# In PubChem BioAssay (EPA / NIEHS):
# Activity calls are given as the source filed them. The calls were made as follows: active = hit-call score of the fitted dose curve at least 0.9, where 1 is the maximum; inactive = score below 0.9.
# Experiment: CCTE_Shafer_MEA_dev_network_spike_duration_std: CCTE's Neural Network Formation Assay for Standard Deviation of Network Spike Duration, Shafer Lab (AID 2284052);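 also: hits are decreases in network spike duration SD versus DMSO vehicle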
# Protocol: CCTE_Shafer_MEA_dev assay is conducted using Axion Biosystems 48 well microelectrode array (MEA) plates and Maestro recording system. Each well of the MEA plate contains a grid of 16 microelectrodes embedded in the culture surface. Electrically active cells, such as neurons, can be cultured over the electrodes, and electrical activity in these cells can be recorded extracellularly. The spontaneous firing of neurons is captured from each electrode on a microsecond timescale providing both temporally and spatially precise data. […] The CCTE_Shafer_MEA_dev assay uses primary cultures of rat cortical neurons. Recordings are made on days post-plating 5, 7, 9 and 12. As these cultures mature over time, neural networks develop functional activity and form cohesive networks in which electrical activity can be highly coordinated. CCTE_Shafer_MEA_dev_network_spike_duration_std is 1 of 19 assay components of the CCTE_Shafer_MEA_dev assay. It measures the standard deviation of the duration of network spikes (temporally-clustered groups of action potential firing across multiple electrodes) during a recording in a microelectrode array (MEA) using Axion Biosystems Maestro 768 channel amplifier with the AxIS adaptive spike detector. To collapse across multiple recordings made on days post-plating 5, 7, 9 and 12, the trapezoidal area-under-the-curve of the component is calculated.Data from the assay component CCTE_Shafer_MEA_dev_network_spike_duration_std was analyzed into 1 assay endpoint. This assay endpoint, CCTE_Shafer_MEA_dev_network_spike_duration_std, was analyzed in the negative analysis fitting direction relative to DMSO as the negative control and baseline of activity. Using a type of functional reporter, gain or loss-of-signal activity can be used to understand electrical activity.
# On the day prior to culture, each well was coated thoroughly with 150 uL of 0.05% polyethyleneimine (PEI, Sigma Cat P3143) in 50 mM HEPES (Sigma Cat H7523) at a pH of 8. The plate was incubated at 37C for one hour. PEI was rinsed out with 500 uL of sterile water three times. Plates were stored at 4C until the day of culture. This culture was plated at a seeding density of 1.5 x 10^5 cells/well on a 48-well MEA plate, prepared as described above. Cells were administered via a 25 uL media/laminin ([…]; Sigma Cat L2020-1MG) drop directly onto the microelectrode array, as adding the cells with the laminin results in better attachment than pre-coating with laminin. After 2 hours, an additional 475 uL of cortical media was added and the cells returned to the incubator. Exposure starts at day 0 of plating and is continued over twelve days of network development until the experiment is terminated. Cells are fed with fresh medium on DIV 5 and 9, following the recordings on those days. The entire volume of media in the well is exchanged and any vehicle or compound treatment is renewed. Complete details are found in OP-NHEERL/ISTD/SBB/TJS/2015-03-r0 (available on request, email shafer.tim@epa.gov). Measurement of the electrical activity is non-invasive, and recordings can be made from the same plate over multiple different days of the culture. In cortical neurons, this allows for the measurement of extracellular action potentials over the period during which networks form in the MEA plate.
row,SMILES,outcome
1,O=S(=O)(OCC(F)F)C(F)(F)F,inactive
2,O=C(O)C(F)(F)C(F)(F)C(F)(F)C(F)(F)C(F)(F)C(F)(F)C(F)(F)C(F)(F)C(F)(F)C(F)F,inactive
3,O=C(O)C(F)(F)C(F)(F)C(F)F,inactive
4,OCCCC(F)(F)C(F)(F)C(F)(F)F,inactive
5,FC(F)(F)C(F)(F)CNCC(F)(F)C(F)(F)F,inactive
6,FC(F)(F)C(F)(F)C(F)(F)C(F)(F)C(F)(F)C(F)(F)CC1CO1 (stereo not drawn),inactive
7,FC(F)(F)C(F)(F)C(F)(F)C(F)(F)C(F)(F)CCI,inactive
8,C=CC(=O)OCC(F)(F)C(F)(F)C(F)(F)C(F)(F)COC(=O)C=C,inactive
9,OC[C@@H](O)[C@@H](O)[C@H](O)[C@@H](O)CO,inactive
10,OCC(F)(F)C(F)(F)C(F)(F)F,inactive
11,COC(=O)CCC(F)(F)C(F)(F)C(F)(F)C(F)(F)F,inactive
12,O=C(O)C(F)(F)C(F)(F)C(F)(F)C(F)(F)C(F)(F)C(F)(F)C(F)(F)C(F)(F)Cl,inactive
13,O=C(O)C(F)(F)C(F)(F)C(F)(F)F,inactive
14,OCC(F)(F)C(F)(F)C(F)(F)C(F)F,inactive
15,O=S(=O)(OCCOC(F)(F)F)C(F)(F)F,inactive
16,NC(=O)C(F)(F)C(F)(F)C(F)(F)C(F)(F)F,inactive
17,CC(C)(C)C(=O)CC(=O)C(F)(F)C(F)(F)C(F)(F)F,inactive
18,OCC(F)(F)C(F)(F)C(F)(F)C(F)(F)C(F)(F)C(F)F,inactive
19,O=P(O)(O)OCCC(F)(F)C(F)(F)C(F)(F)C(F)(F)C(F)(F)C(F)(F)F,inactive
20,N=C(N)C(F)(F)C(F)(F)C(F)(F)C(F)(F)C(F)(F)C(F)(F)C(F)(F)F,inactive
21,Cc1ccc(S(=O)(=O)OCC(F)(F)C(F)(F)C(F)(F)C(F)(F)C(F)(F)C(F)F)cc1,inactive
22,O=C(O)C=C(C(F)(F)F)C(F)(F)F,inactive
23,CC(CCl)OP(=O)(OC(C)CCl)OC(C)CCl (stereo not drawn),inactive
